Source: PubChem BioAssay (National Center for Advancing Translational Sciences (NCATS))
HT1080NT lethal: kills 2HG-producing HT-1080-NT fibrosarcoma cells. HT-1080-NT fibrosarcoma viability, CellTiter-Glo ATP luminescence, 48 h. Potency, µM (series often up to 46.1 µM), usual class: cytotoxic. 1.6% of 360,000 active;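 note: NT is the 2HG producing partner of a matched IDH1 knockdown line; nearly all actives have a fitted effect of over 55% in size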
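Luminescent CellTiter-Glo readout after 48 hours of compound exposure at 37 degrees C defined viability of HT-1080-NT cells. Activity was normalized to DMSO wells and cell-free media wells; concentration-response curves were fitted and assigned curve classes.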
HT1080 IDH1KD tx: HT-1080 IDH1 knockdown cell toxicity (counter line); HT-1080 IDH1 knockdown viability, ATP luminescence, 48 h; Potency, µM (titrated, usually from 46.1 µM), actives largely listed as cytotoxic; 2% of 360,000 active
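Knockdown cells (IDH1KD HT-1080) received compounds 2 h after plating at 750 cells/well and were kept 48 h at 37 °C in 5% FBS RPMI. A CellTiter-Glo luminescence read gave % activity for curve fitting.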
DT40 TDP1 no CPT: qHTS for Inhibitors of human tyrosyl-DNA phosphodiesterase 1 (TDP1): qHTS in cells in absence of CPT; AID 686978, 2013; 15% of 420,000 active; DT40 Tdp1-/- hTDP1 cells, no CPT, ATP luminescence, 48 h; Potency, µM (series often up to 46.2 µM), hits mostly inhibitors; note: nearly all actives have a fitted effect of over 55% in size
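Cells were dispensed at 400 per well, compounds added by pin tool, plates incubated ≥48 hr at 37 °C, then CellTiter-Glo added for 30 min at room temperature before luminescence reading. Line: DT40 Tdp1-/- complemented with hTDP1; camptothecin omitted.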
TDP1 cell CPT: DT40-hTDP1 cell growth loss with CPT; 12% of 420,000 active; AID 686979; Potency, µM (series often up to 46.2 µM), hits mostly inhibitors; chicken DT40 Tdp1-/-;hTDP1 cells + 20 nM CPT, ATP luminescence, 48 h; note: nearly all actives have a fitted effect of over 55% in size
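Cell growth measured by CellTiter-Glo luminescence after a minimum 48 h, 37 C compound exposure with 20 nM CPT in Tdp1-knockout DT40 cells stably expressing hTDP1, seeded 400/well; qHTS titration format.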
IL1B secr inh: inhibitors of inflammasome signaling (IL-1 beta secretion); 4.7% of 360,000 active; THP-1 LPS/ATP IL-1B secretion, AlphaLISA, 16 h; hits give low values; activity change, % at 57.5 µM; AID 743279; in the data active = activity change below about -50%; inconclusive = mostly about -30% to -49%
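Secreted IL-1B measured by AlphaLISA bead assay after 16 h compound exposure of THP-1 cells; compounds (final up to 57.5 uM) added 1 h before LPS (250 ng/mL) and ATP (1.25 mM) stimulation; lower signal means less secretion.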
Large screens that a line does not name were inactive. This is a sample that favours compounds with a hit; in the whole collection about 19% have one here. Unless noted, calls come from the whole dose curve; as a rule, active = well fitted curve in the direction sought with a large enough effect; inconclusive = small, poorly fitted or top-dose-only effect, or another doubt; inactive = no such curve, though single readings can be large; an effect the other way counts as inactive or inconclusive.

COc1ccc(-c2c(C)nc(N)nc2-c2ccc(OC)cc2O)cc1	none
NC(=O)CSc1cn(Cc2ccccc2)c2ccccc12	DT40 TDP1 no CPT inconclusive, TDP1 cell CPT inconclusive, IL1B secr inh -64.6
C[C@@H]1CN([C@H](C)CO)C(=O)c2cc(NC(=O)Nc3ccc(F)cc3)ccc2O[C@@H](C)CCCCO[C@H]1CN(C)S(=O)(=O)c1ccc(Cl)cc1	DT40 TDP1 no CPT inconclusive, TDP1 cell CPT 25.9µM (no result: IL1B secr inh)
CCOC(=O)N1CCN(c2c(N3CCc4ccccc4C3)c(=O)c2=O)CC1	TDP1 cell CPT inconclusive
O=C(CCCn1c(=S)[nH]c2ccccc2c1=O)N1CCN(c2cccc(Cl)c2)CC1	DT40 TDP1 no CPT 18µM, TDP1 cell CPT 16µM
CC(=O)N1c2c(cc(Br)cc2S(=O)(=O)NCc2ccc(C)cc2)CC1C (centres undefined)	none
Cc1ccc(Cl)cc1N1CCN(C(=O)c2cc3c(=O)oc4ccccc4c3s2)CC1	none (no result: HT1080NT lethal, HT1080 IDH1KD tx, IL1B secr inh)
O=c1oc2ccccc2cc1-c1cn2cc(Cc3ccc(Cl)cc3)sc2n1	DT40 TDP1 no CPT 2.6µM, TDP1 cell CPT 3.3µM (no result: HT1080NT lethal, HT1080 IDH1KD tx, IL1B secr inh)
CCc1nccn1C(=O)c1cnn2c(C(F)F)cc(-c3ccc(C)cc3)nc12	DT40 TDP1 no CPT 15µM, TDP1 cell CPT 21µM (no result: IL1B secr inh)
CCOC(=O)[C@@H]1[C@H]2COc3cc(OC)ccc3[C@@H]2N2C(=O)N(c3ccc(Br)cc3)C(=O)[C@]12C	DT40 TDP1 no CPT inconclusive, TDP1 cell CPT 14.6µM
COc1ccc(NS(=O)(=O)c2cc(NC(=O)c3ccc(=O)[nH]c3)ccc2N2CCCC2)cc1	HT1080NT lethal inconclusive, HT1080 IDH1KD tx 2.1µM, DT40 TDP1 no CPT 7.3µM, TDP1 cell CPT 4.1µM
COc1cc2c(cc1NC(=O)COCC(=O)O)oc1ccccc12	none
CCN1CCCC1CNC(=O)c1ccc(N2CCOCC2)c(NS(=O)(=O)c2ccc(OC)cc2)c1 (centres undefined)	none
CCCCN(C=O)c1c(CC)nc2ccc(C(=O)N3CCN(C(C)=O)CC3)cn12	HT1080NT lethal inconclusive
CCOC(=O)[C@]12Cc3c(cc(OC)c(OC)c3OC)[C@H]1N(Cc1ccccc1)C(=O)c1cc(OC)ccc12	HT1080NT lethal 18µM, HT1080 IDH1KD tx inconclusive, DT40 TDP1 no CPT 13µM, TDP1 cell CPT inconclusive (no result: IL1B secr inh)
COc1ccc(-c2csc(NC(=O)c3cc(=O)c4ccccc4o3)n2)cc1OC	DT40 TDP1 no CPT 5.8µM, TDP1 cell CPT inconclusive
Cc1ccccc1C(=O)NNC(=S)NC(=O)c1cccs1	HT1080NT lethal inconclusive, HT1080 IDH1KD tx inconclusive, DT40 TDP1 no CPT 18µM, TDP1 cell CPT 21µM
Cc1ccccc1-c1nc(CS(=O)(=O)CC(=O)Nc2cc(F)ccc2F)c(C)o1	HT1080NT lethal inconclusive, DT40 TDP1 no CPT 21µM, TDP1 cell CPT inconclusive
COc1ccc(C(=O)c2nccc3ccccc23)cc1	none
CCCn1c(Cc2ccccc2)n[nH]c1=S	none
COc1cc(CNC(=O)c2cnn(-c3ncc4c(n3)-c3ccccc3CC4)c2C)cc(OC)c1OC	none (no result: HT1080NT lethal, HT1080 IDH1KD tx, IL1B secr inh)
CC(=O)Nc1cn(-c2ccccc2)nc1-c1ccccc1	IL1B secr inh -78.6
Cc1onc(-c2ccccc2Cl)c1C(=O)O/N=C(\N)c1ccccc1	HT1080NT lethal inconclusive, HT1080 IDH1KD tx inconclusive, DT40 TDP1 no CPT inconclusive, TDP1 cell CPT inconclusive, IL1B secr inh -75
O=C(COC(=O)CN1C(=O)c2ccccc2C1=O)NC1CCCCC1	none
CCn1c(SCC(=O)Nc2cc(OC)ccc2OC)nnc1C1CCCCC1	TDP1 cell CPT 29.1µM
CCN(CC)C(=O)c1cccc(-c2csc(C(O)c3ccc(F)c(F)c3)n2)c1 (centres undefined)	HT1080NT lethal inconclusive, HT1080 IDH1KD tx inconclusive, DT40 TDP1 no CPT inconclusive, TDP1 cell CPT 23µM
O=C(/C=C/C(Cl)(Cl)Cl)Nc1ccc(Cl)cc1	HT1080NT lethal inconclusive, HT1080 IDH1KD tx inconclusive, DT40 TDP1 no CPT 5.2µM, TDP1 cell CPT 4.6µM, IL1B secr inh -104
CCCn1ncc(CN2CCC(Cc3cccc(F)c3)(C(=O)OCC)CC2)c1C	DT40 TDP1 no CPT inconclusive
CCOC(=O)CNC(=O)c1ccc(-c2nn(C)c(=O)c3ccccc23)cc1	none (no result: HT1080NT lethal, HT1080 IDH1KD tx, IL1B secr inh)
NC(=O)CC(NC(=O)Cc1ccc(Cl)cc1)c1ccc(NC2CCCCCCC2)c([N+](=O)[O-])c1 (centres undefined)	none
CCc1nnc2n1N=C(c1ccc(-c3cc(Cl)ccc3Cl)o1)CS2	DT40 TDP1 no CPT inconclusive
Cc1ccc(S(=O)(=O)NCc2csc(C)n2)cc1	none
COc1ccccc1C(=O)N(Cc1nc(-c2cccc(C)c2)no1)C(C)C	DT40 TDP1 no CPT inconclusive, TDP1 cell CPT 21µM (no result: HT1080NT lethal, HT1080 IDH1KD tx, IL1B secr inh)
[O-]/[N+](=C\c1ccccc1)c1ccc(Br)cc1	DT40 TDP1 no CPT 16µM, TDP1 cell CPT inconclusive
COc1ccc(NC(=O)N(O)C2(C#N)CCCCC2)cc1	none
CC1CCCN(c2c([N+](=O)[O-])cc(C(=O)O)cc2[N+](=O)[O-])C1 (centres undefined)	none
COc1cccc2cc(C(=O)CC3(O)C(=O)N(Cc4ccccc4)c4ccccc43)c(=O)oc12 (centres undefined)	DT40 TDP1 no CPT 6.5µM, TDP1 cell CPT 13µM
CCOC(=O)[C@@H]1[C@H]2COc3ccc(Br)cc3[C@@H]2N2C(=O)N(c3ccccc3)C(=O)[C@@]12C	TDP1 cell CPT inconclusive
CCOC(=O)N1CCN(C(=O)c2cn(C)c3ccc(S(=O)(=O)N4CCC(C)CC4)cc3c2=O)CC1	none
COc1ccc(N2CCN(CCCNC(=O)c3nnc(Cc4ccc(F)cc4)o3)CC2)cc1	DT40 TDP1 no CPT inconclusive, TDP1 cell CPT 16.4µM (no result: HT1080NT lethal, HT1080 IDH1KD tx, IL1B secr inh)
O=C(CN1CCN(Cc2ccc(F)cc2)C1=O)NC1CCCC1	none
OC(c1cc(F)cc(Cl)c1)c1ncc(-c2ccc3ccccc3c2)[nH]1 (centres undefined)	HT1080NT lethal inconclusive, HT1080 IDH1KD tx inconclusive, DT40 TDP1 no CPT 13µM, TDP1 cell CPT 18µM
COc1ccc(S(=O)(=O)NCc2csc(C)n2)cc1OC	none
Cc1cc(C(=O)NCCCn2ccnc2)sc1-c1ccccc1	none
